Source: PubChem BioAssay AID463195 (Sanford-Burnham Center for Chemical Genomics, 2010)
Screen size: about 330,000 compounds; about 4,600 (1.4%) were called active. Many of the other results were omitted from the sample, so actives are more common in it than they were. Values without a mark were called inactive.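 Rule for the calls: active = inhibition of 40% or more at the single tested concentration; inactive = the rest.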

Assay: wild-type TIM10 yeast growth inhibition – luminescence, uHTS, counter-screen for tim10-1 yeast inhibitor project, primary screen (AID 463195);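 note: wild-type TIM10 isogenic control strain grown at permissive 25 °C; 0% = DMSO yeast wells and 100% = minimal medium wells without yeast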
Details: S. cerevisiae TIM10 strain growth, BacTiter-Glo luminescence, 24 h; at 10 µM; stronger effect = higher value

| SMILES | inhibition |
| --- | --- |
| CC1CC(=S)Nc2ccccc2N1Cc1ccccc1 (centres undefined) | 46.2% (active) |
| COc1ccc2c(c1)c(C(=O)N/N=C/c1cccs1)c(C)n2C | 24% |
| Cc1ccccc1N1CC(C(=O)Nc2nnc(SCCC3OCCO3)s2)CC1=O (centres undefined) | 4.72% |
| CC(=O)Nc1ccc(S(=O)(=O)NCC(=O)OCc2cc(=O)oc3ccc4ccccc4c23)cc1 | 6.88% |
| O=C(NC1(C(F)(F)F)NC(=O)N(C2CCCCC2)C1=O)c1ccco1 (centres undefined) | -5.03% |
| Cn1cnc([N+](=O)[O-])c1Sc1ccccc1 | 21.8% |
| COc1cc2ccccc2cc1C(=O)Nc1ccc(NC(=O)c2cccs2)cc1 | -34.6% |
| O=C(NCc1cccnc1)c1cn(-c2ccccc2)nc1-c1cccs1 | 2.96% |
| O=S(=O)(NN=C1CCCCCCC1)c1ccc(Br)cc1 | 17.3% |
| CCCn1c(C)cc(-c2csc(NC(=O)CCc3nc4ccccc4c(=O)[nH]3)n2)c1C | -24.7% |
| COc1ccc(N2C(=O)C3C(C2=O)C(C(=O)c2ccccc2)N2CCCC32)cc1 (centres undefined) | 7.93% |
| Cc1cccc(N=Nc2c(O)[nH]c3ccc(F)cc23)c1 | 45% (active) |
| C=C(C)COc1ccc(-c2n[nH]c(C)c2-c2ccccc2)c(O)c1 | 45.6% (active) |
| Cc1ccc(C(=O)Nc2ccc(NC(=O)c3cccs3)cc2)c(C)c1 | -11.8% |
| NS(=O)(=O)c1ccc(NC(=S)NC(=O)c2cccc(Br)c2)cc1 | 19.3% |
| Oc1c(Cl)cc(Cl)c(Cl)c1Cc1c(O)c(Cl)cc(Cl)c1Cl | 90.7% (active) |
| Cc1ccc(S(=O)(=O)N(C)CC(=O)NCCc2c[nH]c3ccccc23)cc1 | -8.68% |
| S=C(Nc1ccc(Br)cc1)NC1CCN(Cc2ccccc2)CC1 | -24.3% |
| CCN(C[C@H]1N[C@@](CC)(C(=O)OC)[C@H]2C(=O)N(Cc3ccccc3)C(=O)[C@@H]12)S(=O)(=O)c1ccc(C(F)(F)F)cc1 | 12.3% |
| NC(=O)c1cc(S(=O)(=O)N2CCCC2)ccc1OCc1ccc(F)cc1 | -5.53% |
| CN1CCN(c2ccccc2NC(=O)COc2ccc(C3CCCCC3)cc2)CC1 | 40.4% (active) |
| COc1cccc(NC(=O)CN(C)C(=O)/C=C/c2cn(-c3ccccc3)nc2-c2cccs2)c1 | -5.41% |
| CSCCC(NC(=O)COc1ccccc1)C(=O)OCCOc1ccc(F)cc1 (centres undefined) | -0.639% |
| COc1ccc2ccn(C)c2c1 | -5.57% |

| SMILES | inhibition |
| --- | --- |
| Cc1cc(C(=O)NNC(=O)CCC2CCCCC2)c(C)o1 | -5.54% |
| Cc1ccc(SCCC(=O)Nc2cc(C)on2)cc1 | 4.66% |
| CC1CC(C)(C)NC(=S)N1CCC(=O)N1CCN(Cc2ccccc2)CC1 (centres undefined) | -2.23% |
| COc1cccc(OCC(O)CNC(=O)c2oc3c(C)c(C)ccc3c2C)c1 (centres undefined) | -2.72% |
| COc1ccc(S(=O)(=O)NC(C)c2ccccc2)cc1C(=O)N1CCCCC1 (centres undefined) | 13.1% |
| Cc1cc(SCc2c(F)cccc2Cl)nc(=O)[nH]1 | 9.07% |
| CCOc1ccc(N2C(=O)Nc3ccccc3C2(O)C(=O)NCc2ccco2)cc1 (centres undefined) | -6.83% |
| NS(=O)(=O)c1ccc(CCNC(=O)CCCn2c(SCC(=O)N3CCCC3)nc3ccsc3c2=O)cc1 | -3.82% |
| COc1cc(Br)cc(/C=N/c2ncn[nH]2)c1O | 48.7% (active) |
| CN(C)C(=O)COC(=O)c1cccc(S(=O)(=O)N2CC3(C)CC2CC(C)(C)C3)c1 (centres undefined) | 5.89% |
| O=C(CSc1ncn[nH]1)N/N=C/c1ccc(F)cc1 | -3.76% |
| C/C(CC(=O)Nc1cccc(C(F)(F)F)c1)=N\NC(=O)C(=O)NCC(C)C | 10.5% |
| O=C(NCc1ccccc1)c1ccc(CNc2c(N3CCCC3)c(=O)c2=O)cc1 | 2.83% |
| N/C(Cc1ccc([N+](=O)[O-])cc1)=N\OC(=O)COc1ccc2ccccc2c1 | 44.4% (active) |
| O=C1Cc2cc(S(=O)(=O)Nc3cccc(F)c3)ccc2N1 | -1.95% |
| COc1ccc(Cl)cc1NC(=O)CN(C)CC(=O)Nc1ccc2c(c1)OCO2 | -6.17% |
| CCNC(=S)N(CCc1c(C)[nH]c2ccc(C)cc12)Cc1ccco1 | 41.2% (active) |
| COC(=O)c1cccc(N2C(=O)C3C4C=CC(CC4)C3C2=O)c1 (centres undefined) | -2.62% |
| CC1=CC=CN2C1=NC(=O)CC2(C)C(=O)N(CC(=O)NC1CCCC1)c1ccccc1C (centres undefined) | -13.9% |
| Cc1cc(C)c([N+](=O)[O-])cc1-c1ccc(/C=N/NC(=O)c2nonc2N)o1 | -9.15% |
| O=C(Nc1ccc(Br)cn1)c1ccc([N+](=O)[O-])cc1Cl | 14.3% |
| COc1ccc(/C(N)=N/OC(=O)CCCc2ccccc2)cc1 | 48.1% (active) |
| COc1ccc(C(=O)N2CCCC(C(=O)c3ccccc3OC)C2)cc1OC (centres undefined) | 1.3% |
| CCOC(=O)c1cnc(SCc2nc(N)nc(Nc3ccc(OC)cc3)n2)nc1N | 15.4% |

| SMILES | inhibition |
| --- | --- |
| Cc1ccc(/C(N)=N/OC(=O)COc2ccc(Cl)c(C)c2)cc1 | 30.7% |
| COc1ccc(CCNCC(O)Cn2ccc3ccccc32)cc1OC (centres undefined) | -8.76% |
| Cc1cc(OC(=O)c2c(Cl)cccc2Cl)nc(C)n1 | -1.42% |
| Cc1cccc(C)c1NC(=O)CSc1nnc(-c2ccccc2)n1Cc1ccc2c(c1)OCO2 | -0.243% |
| COc1ccc(C(=O)Nc2ccc(-n3nncc3C(C)(C)C)cc2)cc1 | 53.1% (active) |
| CCCCCNC(=O)c1cccnc1SCC(=O)Nc1ccccc1OC | 1.04% |
| CC1CN(C(=O)c2ccc([N+](=O)[O-])s2)CC(C)O1 (centres undefined) | 6.54% |
| CCCCN(CCCC)CC(O)Cn1c2ccccc2c(=O)c2ccccc21 (centres undefined) | -7.98% |
| COCCn1c(=O)[nH]c(=O)c2cc(C(=O)c3cc(OC)ccc3O)cnc21 | -1.14% |
| C/C(=N/NC(=O)c1ccncc1)c1ccc2c(c1)OCO2 | -3.5% |
| NC(=O)C[n+]1cccc(C(N)=O)c1 | 13.2% |
| CCc1c(C)nc(N)n2c(SCC(=O)NC3CCCCC3)nnc12 | -10.7% |
| S=C(NNC(=S)NC1CC2CCC1C2)NC1CC2C=CC1C2 (centres undefined) | 31.5% |
| CC(C)CC(COCc1ccc(Cl)cc1)N1CCN(C(=O)c2ccc(C(F)(F)F)cc2)CCC1=O (centres undefined) | 17.7% |
| O=c1oc(-c2ccccc2NS(=O)(=O)c2ccc(Cl)cc2)nc2ccccc12 | 59.4% (active) |
| CC(C)NC(=O)/C(C#N)=C\c1ccc(N(C)C)c(Br)c1 | 55.1% (active) |
| CN(CC(=O)Nc1ccccc1C(F)(F)F)C(=O)Cc1ccccc1F | 12.1% |
| O=C(N/N=C/c1cccc(O)c1)c1cc2c(ccc3ccccc32)o1 | 7.41% |
| CCOC(=O)[C@@H]1[C@H]2COc3ccc(Br)cc3[C@H]2N2C(=O)N(c3ccc(C)cc3)C(=O)[C@@]12C | 13.9% |
| CC(C)Oc1c(Br)cc(Br)cc1/C=N/NC(N)=S | 51.7% (active) |
| Cc1ccccc1C(=O)NC(=S)Nc1ccc(N2CCN(C(=O)c3ccccc3)CC2)cc1 | -9.29% |
| Cc1ccc(C(=O)/C=C/c2c(C)nn(-c3ccccc3)c2Cl)cc1 | 29.3% |
| CCN(CC)P(=O)(/C(Cl)=C\Nc1c(C)n(C)n(-c2ccccc2)c1=O)N(CC)CC | 2.07% |
| Oc1[nH]c2ccc(Br)cc2c1N=Nc1nn[nH]n1 | 6.35% |

| SMILES | inhibition |
| --- | --- |
| CC(=O)Cc1nsc(NC(=O)c2ccc(Cl)cc2Cl)n1 | 45.2% (active) |
| CCOC(=O)C1=C(C)N=c2s/c(=C\C(=O)OC)c(=O)n2C1c1ccc(OC)cc1 (centres undefined) | 61.5% (active) |
| CCOC(=O)c1ccc2[nH]c3c(c2c1)CCCC3NC=O (centres undefined) | 16.6% |
| CN(CC(=O)NC(=O)Nc1ccccc1F)Cc1ccccc1 | 2.75% |
| CC(C)CCn1c(=O)c2c(nc3n2CCCN3Cc2ccccc2)n(C)c1=O | 11.2% |
| Cc1cc(C)nc(SCc2ccccc2C#N)n1 | 14.7% |
| O=C1C=CC(=O)N1c1ccc(N2CCCCC2)cc1 | 73.2% (active) |
| O=C(N/N=C/c1ccc(Cl)cc1)c1nc2ccc([N+](=O)[O-])cc2c(=O)[nH]1 | -0.404% |
| CCOc1cc(-c2cc(-c3ccc(OC)cc3)nc(N)c2C#N)ccc1O | 34% |
| Cc1ccc(-c2noc(C3CCCN(C(=O)c4cccc(Cl)c4)C3)n2)o1 (centres undefined) | -12.1% |
| COc1cccc(-n2c(=S)sc3c(=O)n(-c4ccccc4C)c(SCC(=O)O)nc32)c1 | 8.02% |
| CCN(CC)S(=O)(=O)c1ccc(-c2cn3ccc(C)cc3n2)cc1 | 11.7% |
| O=C(COC(=O)c1ccccc1Br)Nc1nnc(-c2ccccc2)o1 | -0.697% |
| Cc1cccc(-n2c(C)cc(/C=N/NC(N)=S)c2C)c1 | -24.1% |
| COc1ccccc1C(=O)N/C(=C/c1ccco1)C(=O)Nc1ccc(C(=O)O)cc1 | -3.06% |
| COc1ccc(CN2CCC(n3nccc3NC(=O)CCCc3ccccc3)CC2)cc1C | 4.88% |
| COc1nc(NC2CCCCC2)nc(N2CCCCCC2)n1 | 40% (active) |
| NC(=O)NC(=O)C(OC(=O)CCNS(=O)(=O)c1ccccc1)c1ccccc1 (centres undefined) | 14.9% |
| CCCCN(CC)CCCNC(=O)c1ccc(CSc2nc3ccncc3[nH]2)cc1 | -7.87% |
| O=C(Oc1ccc([N+](=O)[O-])cc1)c1ccc2ccccc2n1 | 40.4% (active) |
| CC(OC(=O)c1ccc(S(=O)(=O)N2CCOCC2)cc1)c1ccccc1 (centres undefined) | 10.1% |
| Cc1c(CC(=O)N2CCN(C(=O)C3COc4ccccc4O3)CC2)c(=O)oc2c(O)c(O)ccc12 (centres undefined) | 14.5% |
